Screens as filed in PubChem.
Many of the other results were omitted from the sample, so hits are more common in it than they were.
Pf Dd2 inh – inhibitors of Plasmodium falciparum Dd2 growth. P. falciparum Dd2 growth, SYBR Green, 72 h. Potency, µM (highest dose often 28.9 µM), inactives show at the top dose activity, negative = inhibition, actives largely listed as inhibitors. 120,000 compounds, 4.3% hits; active = well fitted inhibition curve with a large enough effect;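 note: plate controls were DMSO vehicle for no effect and reference drug for full effect; nearly all actives have a fitted effect of over 65% in size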
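Readout: SYBR Green fluorescence, 485 nm excitation, 535 nm emission, after ~16 h lysis at 37C. Before that, Dd2-infected red cells (2.5% hematocrit) grew 72 h with compound, 29 uM top final concentration.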
An asterisk follows results filed as active; i = inactive; [ ] = dose if it differs, or a comment. Potency is the fitted concentration of half-maximal effect.

SMILES	Pf Dd2 inh
CCCNC(=O)N(C1CCOCC1)C1CCN(C(=O)c2cccc(C(F)(F)F)c2)CC1	7%
CCOC(=O)N1CCc2c(sc3c2c(=O)n(-c2ccc(CC)cc2)c(=O)n3Cc2cccc(Cl)c2)C1	-26%
Cc1ccc(NC(=O)C2CCCN(S(=O)(=O)c3cccc4cccnc34)C2)cc1Cl (stereo not drawn)	-1%
CCC(O)CNc1ccc(-c2nc(COC)no2)cn1 (stereo not drawn)	1%
Clc1ccc(-c2nc(C3CC3)nc3c2CCN(Cc2ccccc2)CC3)cc1	i
CC(=O)N1CCCC1c1nc(C2CN(C(=O)CCn3cc(C)cn3)C2)no1 (stereo not drawn)	12%
CN(C)C[C@@H]1CN(C(=O)c2cccc(N3CCCC3=O)c2)C[C@@H]1CO	1%
CCN1CCCC2(Cc3ccccc3CN(C(=O)CCC(=O)O)C2)C1 (stereo not drawn)	17%
CN(C)CCC(=O)N1Cc2ccccc2CC2(CCCCN2C)C1 (stereo not drawn)	-34%
O=C(NCc1ccccc1F)c1ccc2c(c1)CN(Cc1ccncc1)CCO2	i
COCCNC(=O)c1cc(-c2ccc(OC)cc2)nc2onc(C3CCNC3)c12 (stereo not drawn)	-23%
COc1cc(CN2CCC3(CCNCC3)C2)cc(OC)c1OC	-4%
COc1cc2c(cc1OC)C(C[C@H]1CN(C(=O)Cc3cccs3)CC[C@H]1CC(=O)O)=NCC2	-12%
O=C(c1cccc(Cl)c1)N1CCn2c(nnc2-c2ccccc2)C1	-15%
CCOc1ccc(-c2nc3c(c(SCC(=O)Nc4ccccc4C)n2)Cc2ccccc2O3)cc1	-6%
COc1ccccc1CC(=O)Nc1ccc2c(N3CCCCC3)ncnc2c1	14µM*
COc1cccc(NC(=O)Cn2nc3n(c2=O)CCCCC3)c1	38%
CC(C)Nc1nc2c(-c3cccc(Br)c3)nnn2c2ccccc12	i
Cc1ccc(C(=O)NC2CCN(c3cnn(C)c(=O)c3)CC2)cc1C	-5%
Cc1cnc(C(=O)N[C@@H]2CCC[C@@H]2C(=O)N2CCN(Cc3ccccc3)CC2)cn1	-29%
O=C1NCCCCCCN(C(=O)NC2CCCCC2)[C@H]2CCCC[C@@H]12	i
Cc1ncc2c(c1CNC(=O)CCc1ccc(=O)[nH]n1)CCNC2	5%
Cc1ccc(C(=O)N2CCN(C(=O)c3nnn4c3COC(c3ccc(Cl)cc3)C4)CC2)s1 (stereo not drawn)	2.8µM*
O=C(NCc1ccco1)c1ccc(Cn2c(SCc3ccc(F)cc3)nc3cccnc32)cc1	i
CCc1nc2cc(N3CCCC(C(=O)NC(C)C)C3)cnc2nc1CC (stereo not drawn)	i
SMILES	Pf Dd2 inh
O=C(NCCOc1ccccc1)c1cnc2n1CCN(Cc1ccc3[nH]ccc3c1)CC2	13µM*
Cc1ccc(OCC(=O)Nc2c(C(=O)c3ccccc3)oc3ccccc23)cc1C	31%
c1ccc(-c2cc3c(cn2)CN(Cc2ccc4[nH]ccc4c2)CCN3)cc1	6.3µM*
CCCNC(=O)N1CCCC2(CCC(=O)N(CCc3ccccc3)C2)C1 (stereo not drawn)	-1%
Cc1cc(CNC(=O)c2cc(C(C)C)n3ncnc3n2)c2[nH]c(C)c(C)c2c1	8.9µM*
Cc1ccc(CN2C(=O)[C@@H]3C[C@@H](O)CN3C3(CN(Cc4ccc(C#N)cc4)C3)C2=O)o1	-19%[44.1 µM]
CCOC(=O)C1=C(C)N=C2SC=C(CC(=O)NCCc3cccs3)N2C1c1ccccc1F (stereo not drawn)	-10%
Cc1ccc2nc(N(Cc3cccnc3)C(=O)c3ccc4c(c3)OCCO4)sc2c1	i
COc1ccc(CN[C@H]2[C@H](O)[C@@H](N3CCC(C(N)=O)CC3)[C@@H]3OC[C@H]2O3)cc1	i
O=C1CC(c2noc(-c3nccc4ccccc34)n2)CN1C1CCCCC1 (stereo not drawn)	i
CC(C)(Oc1nn(CC2CCOCC2)c2ccccc12)C(=O)Nc1ccccn1	-19%[44.1 µM]
CCC(C)NC(=O)c1sc2nc(C)c(C(=O)Nc3ccc(C)cc3C)c(-c3ccc(Cl)cc3)c2c1N (stereo not drawn)	-5%
COc1ccc(N2CC(c3noc(-c4cc(Cl)ccc4OC)n3)CC2=O)cc1 (stereo not drawn)	-24%
COC[C@@H]1CN(C(=O)COc2ccc(F)cc2)C[C@H]1c1nc(C)no1	6%
CCc1nc2nccc(-c3ccc(OC)c(OC)c3)n2n1	-21%
O=C(NCCc1ccccc1)c1ccc(Cn2c(SCc3ccc(F)cc3)nc3cccnc32)cc1	i
O=C(c1ccccc1-c1nn[nH]n1)N1CCOCC(O)(CN2CCCC2)C1 (stereo not drawn)	-2%
CCc1ccc(Cn2nnc3c(=O)[nH]c(C4CCCN(C(=O)c5cccc(Cl)c5)C4)nc32)cc1 (stereo not drawn)	1%
Cc1ccc(S(=O)(=O)NC[C@H]2O[C@@H](CO)[C@@H](O)[C@H]2N2CCN(c3ccc(F)cc3)CC2)cc1	1%
COc1cc(=O)n2c(c1C(=O)Nc1ccc(Cl)cc1C)CCCC2	6%
COc1cccc([C@@H]2Nc3ccc(C(=O)O)cc3[C@@H]3C=CC[C@@H]32)c1OC	2%
CCCn1c2ccccc2c2cnn(CC(=O)NCCCN3CCCCC3)c(=O)c21	-19%
CCCn1c(C)cnc1CC1CCN(S(=O)(=O)c2ccc3c(c2)CCC3)C1 (stereo not drawn)	1µM*
COc1cccc(Nc2ccc3c(n2)C(C)(C(=O)NCc2ccco2)CN(C)C3)c1 (stereo not drawn)	-16%[44.1 µM]
COc1ccc(NC(=O)NCC2CCN(Cc3ccccc3F)CC2)c(OC)c1	11%
SMILES	Pf Dd2 inh
COc1ccc(Cn2c(C(=O)O)c(CNC3CCCCC3)c3ccc(C)cc32)cc1	-18%
COc1ccc(NC(=O)c2cc3sc(C)c(CN4CCCCC4)c3[nH]2)cc1OC	2.2µM*
O=C1c2cc(N3CCOCC3)nc(-c3cccc(O)c3)c2CN1CC(F)(F)F	2.8µM*
Cc1nn(C)c(C)c1CCCN(C)C(=O)C1N(C(C)C)C(=O)C12CCCCC2 (stereo not drawn)	15%
CC(C)NC(=O)C1c2ccccc2C(=O)N(Cc2ccco2)C12CCCCC2 (stereo not drawn)	-15%
COc1ccc(C)cc1NC(=O)c1ccc2c(c1)N(Cc1cccc(Cl)c1)C(=O)c1ccccc1S2=O (stereo not drawn)	7.9µM*
CCc1cccc2c(C(CC(=O)N3CCc4ccccc4C3)c3cccc4c3OCO4)c[nH]c12 (stereo not drawn)	8.9µM*
Cc1noc(Cn2c(=O)c3cc4c(cc3n(CC(=O)Nc3ccc(C(C)C)cc3)c2=O)OCO4)n1	13µM*
COc1ccccc1NC(=O)N1CCC(N2CC3CC(C2)[C@H]2CCCC(=O)N2C3)CC1 (stereo partly drawn)	-13%
CCC(C)NC(=O)N1CC(Oc2ccc(-c3nc(-c4ccccc4)no3)cc2)C1 (stereo not drawn)	i[5.79 µM]
COc1ccccc1OCc1cc(C(=O)NC(CO)C(C)C)n[nH]1 (stereo not drawn)	-3%
CC1(C)[C@H](Cc2cc(CCO)on2)C[C@@H]1NC1CCCCC1	-10%[44.1 µM]
CCCNC(=O)CCSc1nc(-c2ccc3c(c2)OCO3)cc(C(F)(F)F)n1	5µM*
CCOC(=O)c1cnc2c(ccc3ccccc32)c1Nc1ccccc1OC	9%
O=C(N[C@H](Cc1ccccn1)C1CC(O)C1)c1scc2c1OCCO2 (stereo partly drawn)	-11%
Cc1c(C(=O)Nc2cccc(C(F)(F)F)c2)sc2nc3n(c(=O)c12)CCCC3	10µM*
